These results are taken from PubChem BioAssay (NCI).

Compounds without any hit were thinned out: in the full panel of roughly 83,000, 20% have a hit.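 In brief: 96-well plates, 48 h treatment, single concentration, percent growth endpoint.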 Values without a mark were called inactive. Calls of active or inactive are those of the source. The calls were made as follows: active = growth percent below 10; inactive = the rest.

Some test systems named below: HCT-15 colon; HT29 colon; SNB-75 CNS; SNB-19 CNS; U251 CNS; PC-3 prostate; SK-MEL-5 melanoma; UACC-62 melanoma; LOX IMVI melanoma; SK-MEL-28 melanoma.
Assay in all cases: NCI-60 one-dose screen, 48 h (100 = growth as untreated, 0 = no growth, -100 = all killed)
Details in all cases: 10 µM unless noted

Turning to `CCc1ccc(NC(=O)N[C@@H](Cc2cccc(F)c2)C(=O)N[C@@H]2C(=O)N3CCC[C@H]3C(=O)N3CCCC[C@H]3C(=O)N[C@@H](CO)C(=O)N3C[C@H](C)C[C@H]3C(=O)O[C@H]2C)c(F)c1`, the growth in the assay with HCT-15 colon was 15.1%; with HT29 colon, 36.1%; in the assay on SNB-75 CNS, 26.4%; in the assay with SNB-19 CNS, 28.1%; in the assay with U251 CNS, 30.9%; in the assay on PC-3 prostate, 17.5%. Besides, the growth with SK-MEL-5 melanoma is 0.508% (active); in the assay with UACC-62 melanoma, 27.2%; in the assay on LOX IMVI melanoma, 24.9%; with SK-MEL-28 melanoma, 44.6%.

Regarding `C=CCn1c(SCC(=O)Nc2cccc(C(=O)/C=C/c3cccc([N+](=O)[O-])c3)c2)nc2ccccc2c1=O`, the growth with HCT-15 colon is 79.3%; with HT29 colon, 94.9%; in the assay on SNB-75 CNS, 85.5%; in the assay with SNB-19 CNS it was 90.2%; in the assay on U251 CNS, 87.9%; with PC-3 prostate, 87.4%. For the same compound, the growth was 98.6% with SK-MEL-5 melanoma, 77.2% in the assay with UACC-62 melanoma, 72.8% in the assay with LOX IMVI melanoma and 95.4% in the assay on SK-MEL-28 melanoma.

For the compound `O=C(CSc1nnc(-c2ccc(Cl)cc2)n1-c1ccccc1)Nc1ccc(F)cc1`, the growth was 94.6% with HCT-15 colon; 87% with HT29 colon; 117% in the assay on SNB-75 CNS; 59.7% in the assay on SNB-19 CNS; 6.66% (active) with U251 CNS; 99.9% in the assay on PC-3 prostate. For the same compound, the growth was 96.4% in the assay with SK-MEL-5 melanoma, 82.4% in the assay with UACC-62 melanoma, 49.2% in the assay with LOX IMVI melanoma and 95.8% with SK-MEL-28 melanoma.

Consider `COc1cc(C2CC(c3ccc(Nc4nc(NCCO)nc(Nc5ccc(Cl)cc5)n4)cc3)=Nc3c(N)nc(N)nc3N2)cc(OC)c1OC` (stereo not given), for which the growth in the assay with HCT-15 colon was 54.2%; in the assay on HT29 colon it was 60.9%; with SNB-75 CNS, 91.4%; in the assay with SNB-19 CNS it was 47.1%; in the assay with U251 CNS, 38.7%; in the assay on PC-3 prostate it was 41.9%. Also, the growth in the assay on SK-MEL-5 melanoma was 53.4%; with UACC-62 melanoma, 77.6%; in the assay on LOX IMVI melanoma, 53.1%; in the assay with SK-MEL-28 melanoma it was 96.4%.

As for `O=c1[nH]c2cc(Cl)ccc2n1C1CCN(c2ccc3nnc(Cl)n3n2)CC1`, the growth is 96.5% in the assay on HCT-15 colon; 93.2% in the assay with HT29 colon; 73.1% in the assay with SNB-75 CNS; 92.6% in the assay on SNB-19 CNS; 99.2% in the assay on U251 CNS; 82% with PC-3 prostate. Moreover, the growth with SK-MEL-5 melanoma was 91.6%; with UACC-62 melanoma, 75.8%; in the assay on LOX IMVI melanoma it was 99.1%; in the assay with SK-MEL-28 melanoma it was 91.1%.

Consider `CN(C)C(=O)C1=NC(CO)C(=O)N(c2ccc(Cl)cc2)N1` (stereo not given), for which the growth was 102% in the assay on HCT-15 colon; 102% in the assay on HT29 colon; 105% in the assay with SNB-75 CNS; 102% in the assay with SNB-19 CNS; 101% in the assay with U251 CNS; 90.8% in the assay with PC-3 prostate. Further, the growth was 102% with SK-MEL-5 melanoma, 96.6% with UACC-62 melanoma, 95.3% in the assay on LOX IMVI melanoma and 107% in the assay on SK-MEL-28 melanoma.

Take `CCNCc1c(-c2cccc(OC(F)(F)F)c2)[nH]c2ccc(N3CCCC3)cc2c1=O`: the growth was 9.2% (active) in the assay on HCT-15 colon; 7.01% (active) in the assay with HT29 colon; -5.02% (active) with SNB-75 CNS; 19.8% with SNB-19 CNS; 20% in the assay with U251 CNS; 14.6% in the assay with PC-3 prostate. Further, the growth in the assay with SK-MEL-5 melanoma is 15.5%; in the assay on UACC-62 melanoma, 30.3%; in the assay on LOX IMVI melanoma, 21.9%; in the assay on SK-MEL-28 melanoma it was 48%.

Consider `O=C1CC2(CCOCC2)Oc2ncccc21`, for which the growth in the assay on HCT-15 colon is -62.6% (active); with HT29 colon, 49.8%; with SNB-75 CNS, 115%; in the assay with SNB-19 CNS, 51.4%; in the assay on U251 CNS, 22.3%; with PC-3 prostate it was 88.7%. For the same compound, the growth with SK-MEL-5 melanoma is 100%; in the assay with UACC-62 melanoma, 61.1%; in the assay on LOX IMVI melanoma, -78.7% (active); with SK-MEL-28 melanoma, -22.3% (active).

For `C=CCn1c(SCC(=O)Nc2ccc(OC)cc2)nnc1-c1ccc(Cl)cc1`, the growth in the assay with HCT-15 colon is 73.7%; in the assay on HT29 colon, 105%; with SNB-75 CNS, 97.4%; in the assay with SNB-19 CNS it was 91.7%; in the assay with U251 CNS, 105%; in the assay on PC-3 prostate, 95.1%. Moreover, the growth was 96.4% in the assay on SK-MEL-5 melanoma, 81.5% in the assay with UACC-62 melanoma, 93.8% in the assay with LOX IMVI melanoma and 92.5% in the assay on SK-MEL-28 melanoma.

Consider `Cn1cc(-c2nn3cc(-c4ccncc4)nc3s2)c2cc(Cl)ccc21`, for which the growth with HCT-15 colon was 5.44% (active); in the assay with HT29 colon it was 4.2% (active); in the assay with SNB-75 CNS, 88.6%; in the assay on SNB-19 CNS, 83%; in the assay on U251 CNS, 56.6%; in the assay with PC-3 prostate it was 14.6%. In addition, the growth is 55.7% in the assay with SK-MEL-5 melanoma, 54.5% with UACC-62 melanoma, 39.4% in the assay with LOX IMVI melanoma and 88.1% with SK-MEL-28 melanoma.

In the case of `CCCCCCNC(=O)Oc1ccc(/C(=C(\C)c2ccc(OC)cc2)c2ccc(OCCN(C)C)cc2)cc1`, the growth in the assay with HCT-15 colon was 30.8%; in the assay on HT29 colon, 15.8%; in the assay on SNB-75 CNS, 77.2%; with SNB-19 CNS, 74.9%; in the assay on U251 CNS it was 58.8%; in the assay with PC-3 prostate, 66.2%. For the same compound, the growth in the assay with SK-MEL-5 melanoma is 69.9%; in the assay with UACC-62 melanoma, 89.4%; with LOX IMVI melanoma, -48.5% (active); in the assay with SK-MEL-28 melanoma, 76.2%.

Take `COc1ccc([C@H]2[C@H](O)C(=O)N2c2cc(OC)c(OC)c(OC)c2)cc1`: the growth is 9.24% (active) with HCT-15 colon; -2.31% (active) in the assay with HT29 colon; 49.6% in the assay on SNB-75 CNS; 29% in the assay on SNB-19 CNS; 8.04% (active) with U251 CNS; 13.9% in the assay on PC-3 prostate. Also, the growth was 0.112% (active) with SK-MEL-5 melanoma, 20.6% in the assay on UACC-62 melanoma, 15.1% in the assay on LOX IMVI melanoma and 62.8% in the assay with SK-MEL-28 melanoma.
